In experiment [1] the test system is Wnt5a (protein binding on small-molecule microarray). As to the kind of experiment: Wnt5a binders on small-molecule microarray, primary screen, biophysical, 635/667 nm fluorescence (AID 1142).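 Further: fluorescence read at 667 nm with signal to noise per printed feature.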 The note with it: 635 nm fluorescence, higher = more signal.
Experiment [2] can be described thus: cell viability in Huh7 cells, primary screen, cytotoxicity control for HCV replication inhibitor project, CellTiter-Glo luminescence, basal, 48 h (AID 1143).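 Further: Huh7 hepatoma cells carrying a hepatitis C replication reporter with no stimulus; test concentration not given here.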 The note with it: Huh7 HCV replicon, higher = more signal, called active from +8 up or from −8 down. For orientation: ATP-based viability assays read luminescence as a measure of living cells.
A short description of experiment [3]: P. aeruginosa biofilm formation inhibitors, primary screen, PAO1 strain, BacTiter-Glo luminescence, LB-PBS (AID 1144). The conditions noted are these: 12 h, higher = more signal.
Experiment [4] in a line: CREB reporter modulators without forskolin, primary screen, cell-based, PC12, CRE-LacZ reporter, unstimulated (AID 1145). The note with it: no forskolin, luminescence, 4.5 h, higher = more signal, called active from +8 up or from −8 down.
Experiment [5] in a line: CREB reporter modulators under forskolin, primary screen, cell-based, PC12, CRE-LacZ reporter, forskolin-stimulated (AID 1146).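 Further: PC12 cells with 6xCRE LacZ reporter stimulated by forskolin 10 µM; beta-galactosidase reporter signal reflecting CREB driven transcription.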 The conditions noted are these: luminescence, 4.5 h, higher = more signal, called active from +8 up or from −8 down.
The target of experiment [6] is Streptavidin (Streptomyces avidinii) (UniProt P22629). As to the kind of experiment: streptavidin binders on small-molecule microarray, primary screen, artefact control for SMM compound annotation, biophysical, 635/667 nm fluorescence (AID 1147).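 Further: signal reflects streptavidin binding to arrayed compounds as a control protein.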 The conditions noted are these: streptavidin binding, higher = more signal.
Streptavidin (Streptomyces avidinii), sequence (P22629 whole entry, looked up): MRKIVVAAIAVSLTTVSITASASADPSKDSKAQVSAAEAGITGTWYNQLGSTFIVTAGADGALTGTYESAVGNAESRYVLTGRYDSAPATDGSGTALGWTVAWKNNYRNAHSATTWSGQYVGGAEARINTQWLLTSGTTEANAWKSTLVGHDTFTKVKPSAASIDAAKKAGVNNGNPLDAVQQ
The nature of experiment [7]: small-molecule binders of probe aInhba, primary screen, biochemical, small-molecule microarray, 635/667 nm fluorescence (AID 1148).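 Further: score merges 667nm spot fluorescence with signal-to-noise for antibody binding to printed compounds.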 The note with it: higher = more signal.
Experiment [8] deals with Torsin-1A (Homo sapiens) (UniProt O14656). The experiment is described as follows: torsin A binders from cell lysate, primary screen, small-molecule microarray, wild-type, 635/667 nm (AID 1149). The conditions noted are these: COS7 hTOR1A-WT lysate, 635 nm fluorescence, higher = more signal.
Torsin-1A (Homo sapiens), sequence (O14656 whole entry, looked up): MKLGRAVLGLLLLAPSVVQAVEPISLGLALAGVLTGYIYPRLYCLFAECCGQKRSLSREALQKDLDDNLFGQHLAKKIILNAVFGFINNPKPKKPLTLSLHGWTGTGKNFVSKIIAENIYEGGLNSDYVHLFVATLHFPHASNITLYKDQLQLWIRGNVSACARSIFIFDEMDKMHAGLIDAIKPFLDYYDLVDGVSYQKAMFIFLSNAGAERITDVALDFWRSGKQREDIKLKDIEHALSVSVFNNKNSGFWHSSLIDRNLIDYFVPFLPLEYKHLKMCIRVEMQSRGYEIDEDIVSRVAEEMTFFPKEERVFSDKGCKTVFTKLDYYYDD
For experiment [9] the target is unchanged. The experiment is described as follows: small-molecule binders of mutant TOR1A in lysate, primary screen, cell lysate, small-molecule microarray, COS7 lysate, 635/667 nm fluorescence (AID 1150).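 Further: score pools 667 nm emission and signal to noise measuring lysate protein binding.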 The note with it: COS7 hTOR1A mutant lysate, 635 nm fluorescence, higher = more signal.
Experiment [10] has as its system Sonic hedgehog protein (Shh). The experiment is described as follows: small-molecule binders of Shh protein, primary screen, biochemical, small-molecule microarray, 635/667 nm fluorescence (AID 1151).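 Further: Shh protein binding to compounds spotted on small-molecule microarray slides; score combines spot fluorescence intensity with signal-to-noise across triplicate slides.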 The conditions noted are these: small-molecule microarray binding, 635 nm fluorescence; higher = more signal.

Data on 19 molecules can be found in PubChem BioAssay.

Calls of active or inactive are those of the source. Unless noted, how the calls were made is not given here.

As for `[N-]=[N+]=Nc1ccccc1[C@H]1OC(c2ccc(OCCCO)cc2)=N[C@@]1(CCS(=O)(=O)c1ccccc1)C(=O)NCC(O)CO` (stereo not given in full), the composite z-score in [1] was 0.751; in [6], 1.29; in experiment [7], 0.15; with Torsin-1A (Homo sapiens) [8] it was 1.26; in the experiment with Torsin-1A (Homo sapiens) [9], 0.774; in experiment [10], -1.02. The z-score in experiment [2] is -1.46 (inactive); in [3], 0.732 (inactive); in experiment [4] it was 0.848 (inactive); in [5], -0.249 (inactive).
On to `CC1(C)[C@@H]2CC(C(O)C3C=CC4C(=O)N(c5ccccc5)C(=O)C4N3Nc3ccc([N+](=O)[O-])cc3)=C[C@H]1C2` (stereo not given in full), for which the composite z-score was 0.909 in [1]; 1.18 in experiment [6]; 0.0179 in [7]; 1.18 with Torsin-1A (Homo sapiens) [8]; 0.537 with Torsin-1A (Homo sapiens) [9]; 0.808 in experiment [10]. Besides, the z-score in experiment [2] was -1.2 (inactive); in experiment [3], -0.88 (inactive); in experiment [4] it was 0.323 (inactive); in [5] it was 0.617 (inactive).
For `COC(=O)[C@@]1(Cc2ccccc2)N=C(c2ccc(OCCCO)cc2)O[C@H]1c1ccccc1`, the composite z-score in experiment [1] is 0.912; in experiment [6], -0.369; in [7], 0.0816; with Torsin-1A (Homo sapiens) [8] it was 0.348; with Torsin-1A (Homo sapiens) [9] it was 1.74; in [10], -0.0883. Moreover, the z-score in experiment [2] was -4.45 (inactive); in experiment [3] it was 0.35 (inactive); in [4], 1.45 (inactive); in [5] it was -2.12 (inactive).
Regarding `CCC[C@@H]1C[C@@]1(CCC)[C@@H](NC(=O)c1ccccc1)c1cccc(Cl)c1`, the composite z-score is 2.05 in [1]; 2.17 in [6]; 1.32 in experiment [7]; 0.0875 with Torsin-1A (Homo sapiens) [8]; 0.512 in the experiment with Torsin-1A (Homo sapiens) [9]; -1.33 in experiment [10]. Moreover, the z-score in experiment [2] was -0.246 (inactive); in experiment [3] it was 0.0208 (inactive); in [4], 0.776 (inactive); in [5], 0.485 (inactive).
Regarding `C=C[C@H](CO)NS(=O)(=O)c1ccc(Br)cc1`, the composite z-score in experiment [1] was -0.269; in experiment [6] it was 0.257; in experiment [7], -0.159; in the experiment with Torsin-1A (Homo sapiens) [8], 0.0757; with Torsin-1A (Homo sapiens) [9], -0.0632; in experiment [10] it was 0.156. Besides, the z-score in [2] is 0.116 (inactive); in experiment [3], 0.564 (inactive); in [4], 0.643 (inactive); in experiment [5], 1.79 (inactive).
On to `NC(=O)NCC#Cc1ccc2c(c1)[C@]1(C(=O)N2)[C@H](C(=O)Nc2nc3ccccc3s2)[C@H]2C(=O)O[C@H](c3ccccc3)[C@H](c3ccccc3)N2[C@@H]1c1ccccc1OCCO`, for which the composite z-score in experiment [1] is 0.436; in [6], 2.4; in [7], 0.105; with Torsin-1A (Homo sapiens) [8], -0.3; with Torsin-1A (Homo sapiens) [9], 0.0607; in experiment [10] it was 2.04. The z-score in experiment [2] is -4.58 (inactive); in [3] it was -1.22 (inactive); in [4] it was 0.0776 (inactive); in [5], -0.327 (inactive).
Turning to `CCCc1cc2c(n1Cc1cc(F)cc(F)c1)C(C)C1CN(C(=O)c3ccccc3)C(C)(C(=O)OC)C21` (stereo not given), the composite z-score in experiment [1] is 0.239; in experiment [6] it was 1.4; in experiment [7], 0.786; in the experiment with Torsin-1A (Homo sapiens) [8] it was 0.361; with Torsin-1A (Homo sapiens) [9], 1.58; in [10], -0.236. For the same molecule, the z-score is -2.5 (inactive) in experiment [2], 0.335 (inactive) in experiment [3], 0.587 (inactive) in [4] and 1.31 (inactive) in experiment [5].
As for `C#C[C@H](O[Si](C#Cc1ccc(Oc2ccccc2)cc1)(C(C)C)C(C)C)c1ccccc1`, the composite z-score is 0.0942 in [1]; 0.145 in [6]; -0.082 in [7]; 1.38 with Torsin-1A (Homo sapiens) [8]; 0.122 with Torsin-1A (Homo sapiens) [9]; 0.21 in experiment [10]. The z-score in experiment [2] is -0.868 (inactive); in [3], -0.0203 (inactive); in experiment [4], 0.498 (inactive); in experiment [5] it was 1.7 (inactive).
For `COc1ccc(CCNC(=O)[C@@]2(Sc3ccc(C)cc3)CC(=O)N(C3Cc4ccccc4C3)[C@@H]2c2ccc(CO)cc2I)cc1`, the composite z-score was -0.234 in [1]; -0.814 in experiment [6]; -0.196 in [7]; -0.27 with Torsin-1A (Homo sapiens) [8]; 0.0598 in the experiment with Torsin-1A (Homo sapiens) [9]; -0.862 in experiment [10]. Moreover, the z-score is -1.23 (inactive) in experiment [2], 0.74 (inactive) in experiment [3], 0.649 (inactive) in experiment [4] and 1.82 (inactive) in experiment [5].
In the case of `CNS(=O)(=O)c1ccc(C)cc1`, the composite z-score in experiment [1] was 0.365; in experiment [6], 0.385; in experiment [7], -0.231; in the experiment with Torsin-1A (Homo sapiens) [8] it was 0.293; with Torsin-1A (Homo sapiens) [9] it was 0.371; in [10], 0.962. In addition, the z-score in [2] was -1.48 (inactive); in experiment [3], -0.307 (inactive); in experiment [4], -0.0576 (inactive); in experiment [5], -0.391 (inactive).
`O=C(NCCN1CCOCC1)[C@@H]1c2ccccc2C(=O)N(C2CCCCC2)[C@H]1c1ccc(CO)cc1`: the composite z-score was -0.178 in experiment [1]; 0.254 in experiment [6]; -0.153 in experiment [7]; -0.945 with Torsin-1A (Homo sapiens) [8]; -0.653 in the experiment with Torsin-1A (Homo sapiens) [9]; -0.908 in [10]. Also, the z-score in [2] was -0.742 (inactive); in [3], 0.00698 (inactive); in experiment [4], 0.791 (inactive); in experiment [5], -0.168 (inactive).
Regarding `O=C1C2C=CC(C(O)Cc3ccccc3)N(n3cnnc3)C2C(=O)N1Cc1ccccc1` (stereo not given), the composite z-score in [1] is 0.0769; in [6], 0.0646; in experiment [7], -0.0118; with Torsin-1A (Homo sapiens) [8], -0.0992; in the experiment with Torsin-1A (Homo sapiens) [9], 1.05; in experiment [10], -0.373. Also, the z-score in experiment [2] is 0.0633 (inactive); in experiment [3], 0.0973 (inactive); in experiment [4], -0.0696 (inactive); in [5], -0.413 (inactive).
Take `O=C1C2C=CC(C(O)CCc3ccccc3)N(Nc3ccccc3F)C2C(=O)N1c1ccccc1` (stereo not given): the composite z-score in experiment [1] came out at 0.43; in experiment [6], 0.787; in experiment [7], 0.131; with Torsin-1A (Homo sapiens) [8], 0.204; with Torsin-1A (Homo sapiens) [9], 0.538; in experiment [10], 0.366. In addition, the z-score in experiment [2] is -0.381 (inactive); in experiment [3] it was -0.315 (inactive); in experiment [4], -0.331 (inactive); in experiment [5], 0.654 (inactive).
For the molecule `CC(C)C[C@@H]1NC(=O)[C@@H]2C[C@H](C(=O)NCc3ccc(F)cc3)[C@H](c3cccc(OCCO)c3)N2C1=O`, the composite z-score in [1] was 1.9; in experiment [6], -0.443; in [7], 0.286; in the experiment with Torsin-1A (Homo sapiens) [8], 0.265; with Torsin-1A (Homo sapiens) [9], 1.3; in experiment [10] it was 1.75. Besides, the z-score was -0.119 (inactive) in experiment [2], -1.53 (inactive) in experiment [3], 0.826 (inactive) in experiment [4] and -0.798 (inactive) in experiment [5].
Consider `C=C(C(=O)CC[C@@H](OC(=O)c1cccnc1)c1ccccc1OCCO)C(C)C`, for which the composite z-score was -0.0008 in experiment [1]; -0.405 in [6]; -0.0112 in [7]; 0.784 with Torsin-1A (Homo sapiens) [8]; 0.962 with Torsin-1A (Homo sapiens) [9]; 1.37 in experiment [10]. Further, the z-score in experiment [2] is -1.25 (inactive); in experiment [3], -0.0644 (inactive); in experiment [4], 8.13 (active); in experiment [5] it was 1.17 (inactive).
Take `COc1ccc(C(=O)Nc2ccc(CN3C(=O)[C@]4(O[C@H](CCO)[C@@H]([Si](C)(C)c5ccc(OC)cc5)[C@@H]4C)c4ccccc43)cc2)cc1`: the composite z-score in experiment [1] amounted to 0.406; in [6], 0.566; in [7], 0.0014; with Torsin-1A (Homo sapiens) [8], 0.108; in the experiment with Torsin-1A (Homo sapiens) [9] it was 0.165; in experiment [10] it was 1.48. Further, the z-score in experiment [2] is -7.95 (inactive); in [3], -0.925 (inactive); in experiment [4], 8.84 (active); in [5], -1.89 (inactive).
With `C=C(COC)/C(=C/C[C@@H](OC(C)=O)c1ccc(OCCO)cc1)c1cnc2ccccc2c1`, the composite z-score in experiment [1] was 0.837; in [6], 1.36; in experiment [7], -0.0403; with Torsin-1A (Homo sapiens) [8] it was -0.148; in the experiment with Torsin-1A (Homo sapiens) [9], 0.647; in experiment [10] it was 1.75. The z-score in [2] was -2.22 (inactive); in experiment [3] it was -0.826 (inactive); in experiment [4], 3.77 (inactive); in [5], -0.861 (inactive).
In the case of `Cc1ccc(N2C(=O)c3ccccc3[C@@H](C(=O)NC3CC3)[C@@H]2c2ccc(CO)cc2)nc1`, the composite z-score was -0.645 in experiment [1]; -1.76 in [6]; -0.282 in experiment [7]; 1.23 with Torsin-1A (Homo sapiens) [8]; 0.969 with Torsin-1A (Homo sapiens) [9]; -0.958 in [10]. In addition, the z-score was 0.256 (inactive) in experiment [2], -0.754 (inactive) in experiment [3], -0.062 (inactive) in [4] and 0.986 (inactive) in [5].
On to `CC(C)C(=C=CC[C@@H](O)c1ccc(OCCO)cc1)C[C@@H](O)c1ccccn1`, for which the composite z-score in [1] is 0.207; in [6] it was 0.0453; in [7] it was -0.231; with Torsin-1A (Homo sapiens) [8] it was 0.75; with Torsin-1A (Homo sapiens) [9], 0.205; in [10], 2.26. Besides, the z-score in experiment [2] was -0.661 (inactive); in [3], 0.205 (inactive); in experiment [4], 0.145 (inactive); in experiment [5], 1.4 (inactive).
